Source: PubChem BioAssay
eIF4E 4G PPI = eIF4E–eIF4G protein interaction inhibitors, primary screen, biochemical, uHTS, TR-FRET, eIF4GI fragment. AID 782, 2007. 0.37% of 220,000 active. TR-FRET eIF4E-eIF4GI(517-606) binding, 2 h. inhibition, % at 21.7 µM;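 also: 0% = full FRET control wells and 100% = background wells lacking eIF4GI fragment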
Bim-Mcl-1 = inhibitors of Bim peptide binding to Mcl-1, primary screen, biochemical, bead-based flow cytometry, multiplex; Induced myeloid leukemia cell differentiation protein Mcl-1 (Homo sapiens), Q07820; inhibition, % at 10 µM; 0.1% of 190,000 active; Bim peptide-Mcl-1 binding; in the data active = inhibition above about 40%;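 also: 0% = no compound tracer wells and 100% = peptide blocker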
Mcl1-Noxa inh = Mcl-1/Noxa binding inhibitors, primary screen, biochemical, TR-FRET, 1536-well; 1.5% of 220,000 active; TR-FRET Mcl-1/Noxa peptide binding, 2 h; inhibition, % at 21.7 µM;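 active = compounds that cut the protein-peptide binding signal by more than 50% relative to plate controls in a single-dose test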;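 also: His-tagged Mcl-1 with rhodamine Noxa BH3 peptide and terbium anti-His antibody; 0% = Mcl-1 plus Noxa peptide wells and 100% = peptide-only wells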
14-3-3 Bad inh = inhibitors of 14-3-3 zeta/Bad binding, primary screen, biochemical, TR-FRET, bovine 14-3-3 zeta; 0.71% of 220,000 active; inhibition, % at 21.7 µM; 14-3-3 protein zeta/delta (Bos taurus), P63103; TR-FRET 14-3-3zeta/Dy647-pBad peptide displacement, 1 h;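 active = inhibition above about 70%, limit read from the data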;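 also: 0% = full 14-3-3 plus peptide FRET controls and 100% = background without 14-3-3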
Target sequence (P63103 whole entry, looked up): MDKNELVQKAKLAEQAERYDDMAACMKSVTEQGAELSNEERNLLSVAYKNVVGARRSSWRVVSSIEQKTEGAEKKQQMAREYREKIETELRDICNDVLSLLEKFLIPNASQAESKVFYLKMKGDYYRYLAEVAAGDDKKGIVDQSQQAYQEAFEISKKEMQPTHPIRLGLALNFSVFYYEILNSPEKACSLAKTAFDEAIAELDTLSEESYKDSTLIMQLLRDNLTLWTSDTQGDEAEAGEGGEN
Mcl1-Bid inh = Mcl-1/Bid binding inhibitors, primary screen, biochemical, TR-FRET, 1536-well; 0.97% of 220,000 active; TR-FRET Mcl-1/Bid-Dy647 peptide binding; Induced myeloid leukemia cell differentiation protein Mcl-1 (Homo sapiens), Q07820; inhibition, % at 21.7 µM;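 active = compounds that cut the binding signal by more than half at the single screening dose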;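 also: His-tagged Mcl-1 with europium anti-His antibody binding Bid BH3 peptide; 0% = Mcl-1 plus peptide wells and 100% = peptide-only wells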
p47phox inh = p47phox/p22phox peptide binding inhibitors, primary screen, biochemical, uHTS, NADPH oxidase regulatory subunit; Neutrophil cytosol factor 1 (Homo sapiens), P14598; fluorescence polarization, 2 h; inhibition, % at 24.7 µM; 0.53% of 220,000 active;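 also: 0% = p47phox with labelled peptide and 100% = labelled peptide alone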
Target sequence (P14598 whole entry, looked up): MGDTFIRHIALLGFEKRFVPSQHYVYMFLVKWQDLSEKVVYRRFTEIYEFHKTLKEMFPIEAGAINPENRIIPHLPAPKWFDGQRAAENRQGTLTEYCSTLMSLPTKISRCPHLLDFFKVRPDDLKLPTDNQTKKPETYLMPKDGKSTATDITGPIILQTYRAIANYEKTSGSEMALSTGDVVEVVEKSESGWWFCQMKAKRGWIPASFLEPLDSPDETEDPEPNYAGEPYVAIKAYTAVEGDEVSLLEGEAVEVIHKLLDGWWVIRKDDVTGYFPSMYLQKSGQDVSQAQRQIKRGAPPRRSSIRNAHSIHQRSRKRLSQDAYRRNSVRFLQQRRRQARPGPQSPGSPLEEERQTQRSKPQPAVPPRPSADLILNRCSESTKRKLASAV
The depositor's hits bear a star; · = not tested or not shown; [ ] = another dose, or the depositor's remark. Hits are enriched below; roughly 3.4% of the tested compounds scored in any of these assays.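 The calls were made as follows, unless noted: active = inhibition above about 30% (limit read from the data); inactive = the rest.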

SMILES	eIF4E 4G PPI	Bim-Mcl-1	Mcl1-Noxa inh	14-3-3 Bad inh	Mcl1-Bid inh	p47phox inh
Cc1ccc(SCc2cc(=O)n(C)[nH]2)cc1	-2.1	-1.0	14.5	-16.2	-62.0	-9.8
CCN1/C(=C/C=C/c2oc3ccc4ccccc4c3[n+]2CC)Oc2ccc3ccccc3c21	-112.4	24.0	20.5	91.0*	89.3*	-238.4
O=C(NCC1OCCc2ccccc21)c1cc(COc2c(F)cccc2F)on1 (stereo not given)	5.7	-4.0	8.7	26.6	4.2	-5.8
O=C(O)c1ccc2c(c1)C(=O)/C(=C/c1ccccc1)C2=O	9.4	4.0	64.3*	1.5	-19.7	-27.2
CCCc1ccc(NS(=O)(=O)c2c(C)oc(C)c2C(=O)OC)cc1	-3.7	·	-1.6	0.2	-3.1	-15.3
Cc1ccc(NC(=O)N2CCCC(C(=O)O)C2)cc1 (stereo not given)	-13.5	·	3.7	-0.5	-24.7	-9.6
COc1ccc(NC2c3ncccc3C(=O)N2Cc2ccccc2)c(OC)c1 (stereo not given)	-1.2	6.0	43.1	24.8	64.0*	1.8
O=C1c2ccccc2C(=O)C1c1nccc2ccccc12	-124.9	1.0	57.5*	59.5	35.2	-14.0
CC(=O)Nc1ccc(/C(C)=N/NS(=O)(=O)c2ccc(C)cc2)cc1	-5.0	-7.0	13.0	-12.8	-0.7	-0.6
CCOc1ccc(C(=O)Nc2cccc(C(=O)O)c2)cc1Cl	-2.3	3.0	-0.5	-6.4	-28.5	1.8
CC1CCc2nn(CC(=O)N3CCCCCC3)cc2C1 (stereo not given)	77.0*[fluorescence artefact?]	0.0	7.9	-4.8	-16.4	-17.8
O=C(NCCCN1CCCC1=O)c1ccc2c(c1)OCO2	-2.2	0.0	4.5	0.1	61.9*	-9.7
Cc1cc(OC(=O)c2ccc(S(=O)(=O)N3CCOCC3)cc2)c([N+](=O)[O-])c(=O)[nH]1	-3.1	-3.0	24.5	4.5	4.6	1.8
Cc1ccc(Cn2c(Cc3ccccc3)nc3ccccc32)cc1	1.8	-5.0	2.4	66.5	27.8	-20.8
O=C(N/N=C/c1ccc(-c2ccccc2C(=O)O)o1)c1cccs1	13.6	2.0	79.3*	16.1	-0.1	-6.4
Cc1[nH]c(=O)[nH]c(=O)c1N1CCOCC1	-4.3	·	-25.9	-2.9	-23.9	-4.0
O=C(c1ccc(CNc2c(N3CCCC3)c(=O)c2=O)cc1)N1CCN(C2CCCCC2)CC1	1.5	-1.0	17.9	-1.1	-14.5	34.8*
CC1CCCCN1CCn1c(=S)[nH]c2cc3c(cc2c1=O)OCO3 (stereo not given)	-0.8	0.0	32.9	-1.6	-6.4	4.0
CCc1ccc(CN2CCN(S(=O)(=O)Cc3ccccc3)CC2)cc1	7.0	0.0	8.6	78.6*	34.2	-8.8
CCc1[nH]c(=S)c(C#N)c(-c2ccccc2)c1C(=O)OC	-0.1	-3.0	20.4	6.5	-89.6	3.9
CCN(CCO)c1ccc(-n2c(N)c(C(=O)OC)c3nc4ccccc4nc32)cc1	9.4	-2.0	51.7*	87.0*	5.9	17.7
Cc1ccc(C(=O)N2CCN(c3cnn(C)c(=O)c3Cl)CC2)cc1	-1.4	0.0	-9.5	11.2	-4.3	-1.5
Cn1c(O)c(N=NC(=O)c2cc(-c3cccs3)nc3ccccc23)c2ccccc21	2.7	-2.0	11.2	-7.3	7.1	-11.6
CCN(CC)C(=O)c1ccc(/C=C/c2c[nH]c3ccccc23)[n+](C)c1	-2.3	-2.0	-97.4	10.6	-86.2	-78.8
CCOC(=O)c1ccc(-c2nnc(-c3ccc(Cl)cc3Cl)o2)cc1	-2.3	2.0	3.4	2.0	3.5	1.9
SMILES	eIF4E 4G PPI	Bim-Mcl-1	Mcl1-Noxa inh	14-3-3 Bad inh	Mcl1-Bid inh	p47phox inh
COc1cc(OC)cc(N2C(=O)CSCC2=O)c1	-3.8	·	1.7	-0.8	-12.4	-10.9
COCCCn1c(=O)/c(=C\c2ccccc2OC(C)C)s/c1=C(/C#N)C(=O)Nc1ccc(C(=O)O)cc1	3.7	·	62.7*	10.1	-21.8	-134.0
O=C(c1ccccc1)c1ccc2nc(N3CCN(C(=O)c4ccco4)CC3)c3nncn3c2c1	0.8	0.0	55.8*	0.9	6.2	-37.0
CCN(CC(=O)Nc1cc(Cl)ccc1OC)CC(=O)NC1CCS(=O)(=O)C1 (stereo not given)	3.2	·	3.2	73.9*	18.6	0.1
O=C(Nc1ccc(F)c(Cl)c1)c1ccc2c(=O)n3c(nc2c1)CCCCC3	4.0	61.0*	3.6	14.8	-12.2	-9.0
CCN1/C(=C/c2ccc3ccccc3[n+]2CC)C=Cc2ccccc21	45.6*[fluorescence artefact?]	-3.0	-11.3	41.5	-56.4	-181.8
Cc1ccc(Cl)c2c1=NC(=O)C=2c1[nH]c(=S)[nH]c1O	2.3	1.0	53.0*	-16.4	-100.4	-18.2
CCN1C(=O)C2C(c3ccc(O)c(OC)c3)NC(C)(C(=O)OC)C2C1=O (stereo not given)	8.4	-4.0	6.1	-9.0	-5.1	38.4*
Nc1ccc2c(c1Cl)C(=O)c1ccc(N)c(Cl)c1C2=O	18.8	·	86.5*	59.5	46.2	9.7
CSc1cccc(CN2CCN(Cc3ccc(F)c(F)c3)C(CCO)C2)c1 (stereo not given)	1.1	-2.0	8.6	-15.7	-28.5	1.4
CCN1CCCc2cc(CN(CCN3CCOCC3)C(=S)Nc3ccc(C)cc3)ccc21	-0.3	-2.0	69.0*	-7.4	-93.7	-19.3
CCN(CC)c1ccc(NC(=O)COc2ccc(N(C)S(=O)(=O)c3cccs3)cc2)cc1	10.4	-2.0	65.4*	6.6	-18.0	-13.8
CCOc1ccc(C(=O)Nc2cccc(-c3nc4cccnc4o3)c2)cc1Cl	-25.8	0.0	-3.7	44.5	50.9*	-1.2
O=C(Nc1ccc(Nc2ccncc2)cc1)c1ccc(Nc2ccnc3ccc([N+](=O)[O-])cc23)cc1[N+](=O)[O-]	-51.8	·	80.4*	76.5*	89.8*	71.4*
Cc1ccccc1NC(=O)Cn1nnc2c(cnn2-c2ccc(F)cc2)c1=O	41.2*[fluorescence artefact?]	-3.0	-6.8	30.4	-17.4	-7.1
O=C(N/N=C/c1ccccn1)c1cccc(S(=O)(=O)N2CCCC2)c1	-7.7	·	-59.0	-7.8	-42.0	14.1
O=C(OCn1nnc2ccccc2c1=O)c1cc2ccccc2o1	97.8*	·	4.8	2.9	-66.6	-6.2
O=C(CN1C(=O)COc2ccc(Cl)cc21)Nc1ccc2c(c1)OCCO2	5.7	-7.0	·	17.6	-30.1	-7.8
